Here are results for 40 compounds from PubChem BioAssay.

Activity calls are given as the source filed them.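 The calls were made as follows: active = GFP response below 50% of the DMSO control; inconclusive = fewer than 70 events counted for a yeast strain; inactive = the rest.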

One assay in a line: hit retest on RPL19A-GFP reporter strain – cell-based, S. cerevisiae, flow cytometry, cherry picks, mother/daughter gates, confirmation (AID 2270). The following applies: 3 h, at 10 µM, stronger effect = lower value, 100 = same GFP as DMSO wells.
`COC(=O)Cn1cc(/C=C/c2cc[n+](C)cc2)c2ccccc21`: the GFP response vs DMSO was 99.3% (inactive).
Same read-out and setting: the result for `C=CCNC(=S)N/N=C(\C)c1cccc(OC)c1` reads 100% (inactive).
Take `COc1cccc(-c2nnc(NC(=O)c3ccc(S(=O)(=O)N4CCOCC4)cc3)o2)c1`: the GFP response vs DMSO is 97.6% (inactive).
The same measure, in the same setting: the result for `CCc1ccc(CNC(=O)CCC(=O)N2Cc3cccc(OC)c3Oc3ncccc32)cc1` reads 99.2% (inactive); that for `N#C/C(=C\c1c(N2CCCCCC2)nc2ccccn2c1=O)C(=O)NCc1ccco1`, 96% (inactive).
Still for that read-out and setting: next, `C=CCn1c(=O)c(C(=O)NCCc2ccccc2)c(O)c2ccccc21`: 98.4% (inactive).
The same measure, in the same setting: the result for `CCOC(=O)COc1c(Cl)cc(/C=C2\N=C(C)OC2=O)cc1OC` reads 105% (inactive).
As for `CCOc1ccccc1/C=C/C(=O)c1ccc(Cl)cc1`, the GFP response vs DMSO is 98.2% (inactive).
On the same count and under the same terms, the result for `Cc1c([N+](=O)[O-])cnc(Sc2ccccc2)c1[N+](=O)[O-]` reads 100% (inactive).
Same read-out and setting: next, `O=C(COC(=O)c1ccc(NS(=O)(=O)c2cccs2)cc1O)Nc1nc2ccccc2s1`: 101% (inactive).
Regarding `COc1ccc(Sc2ncnc3onc(C)c23)cc1`, the GFP response vs DMSO is 96.7% (inactive).
On the same count and under the same terms, the result for `Cc1ccc(S(=O)(=O)N2C3C=CC(C3)C2C(=O)O)cc1` (stereo not given) reads 96% (inactive).
Same read-out and setting: next, `Cc1ccc(C(C[N+](=O)[O-])Sc2ccc(N)cc2)cc1` (stereo not given): 95.6% (inactive); `CCOc1ccc(N2C(=O)CC(SCCN)C2=O)cc1` (stereo not given): 97.6% (inactive).
The same measure, in the same setting: next, `O=C(O)Cc1sc(Nc2ccccc2)nc1-c1cccs1`: 97.8% (inactive).
With `COc1ccccc1-c1noc(CCC(=O)Nc2cccc(C(F)(F)F)c2)n1`, the GFP response vs DMSO is 98.2% (inactive).
On to `Cn1cc(/C=C/c2cc[n+](C)cc2)c2cc(Cl)ccc21`, for which the GFP response vs DMSO was 99.2% (inactive).
On to `COc1cccc(-c2noc(-c3cccnc3)n2)c1`, for which the GFP response vs DMSO is 97.2% (inactive).
The same measure, in the same setting: the result for `COc1ccc(-c2ccc(SCC(=O)N3c4ccccc4CC3C)nn2)cc1OC` (stereo not given) reads 99.1% (inactive).
Turning to `Cc1ccc2c(nc3s/c(=C\c4ccc(-c5ccccc5C(=O)O)o4)c(=O)n32)c1C`, the GFP response vs DMSO is 119% (inactive).
The same measure, in the same setting: next, `COC(=O)C1=C(C)NC(C)=C(C(=O)OC)C1c1ccc(OC(=O)c2oc3ccccc3c2C)c(OC)c1`: 98.8% (inactive).
The same measure, in the same setting: next, `COc1ccc(N2CCN(C(=O)C3CCCN(S(=O)(=O)c4ccc(C)cc4)C3)CC2)cc1` (stereo not given): 95.2% (inactive); `O=C(Nc1nccs1)C(c1ccccc1)N1CCCCC1` (stereo not given): 103% (inactive); `C/C(=N\NC(=O)c1cccc(Br)c1)c1ccc(Br)cc1`: 96.7% (inactive).
For `O=C(OCCCOC(=O)c1ccc(Br)o1)c1ccc(Br)o1`, the GFP response vs DMSO is 98.2% (inactive).
On the same count and under the same terms, next, `CCOC(=O)Cc1csc(NC(=O)c2sc3nc4c(C)cc(C)cc4cc3c2N)n1`: 104% (inactive); `Cc1nn2c(N3CCOCC3)c3c(nc2c1-c1ccccc1)CCCC3`: 103% (inactive).
`O=C(Nc1cc(Sc2ccccn2)cc([N+](=O)[O-])c1)c1ccc(Cl)cc1`: the GFP response vs DMSO was 99% (inactive).
Consider `O=S(=O)(c1cccc(C(F)(F)F)c1)c1ccc(O)cn1`, for which the GFP response vs DMSO was 98.8% (inactive).
On to `COc1cc(/C=N/Nc2nc(C)cc(=O)[nH]2)ccc1O`, for which the GFP response vs DMSO is 100% (inactive).
As to `O=C(N/N=C/c1ccccc1Cl)c1ccc(F)cc1`, the GFP response vs DMSO is 98.2% (inactive).
Same read-out and setting: next, `Cc1cccc(C(=O)Nc2ccc(O)cc2)c1`: 97.6% (inactive).
Still for that read-out and setting: the result for `COc1ccc(NC2=C(Cl)C(=O)N(CCc3ccccc3)C2=O)cc1` reads 98.7% (inactive); that for `CN(C(=O)c1cccnc1)c1nc(-c2ccccc2)cs1`, 97.6% (inactive).
With `Cc1ccc(NC(=O)c2nc(S(=O)(=O)Cc3ccccc3C)ncc2Cl)cc1C`, the GFP response vs DMSO is 91.6% (inactive).
The same measure, in the same setting: the result for `Cc1cccn2c(=O)c(/C=C(\C#N)C(=O)NCc3ccco3)c(N3CCC(C(N)=O)CC3)nc12` reads 89.5% (inactive); that for `Cc1cc(C)c(C)c(S(=O)(=O)ON2C(=O)c3ccccc3C2=O)c1C`, 103% (inactive); that for `CS(=O)(=O)c1nc(-c2cccs2)cc(C(F)(F)F)n1`, 93% (inactive).
For `COc1cc(NC(=O)c2cccs2)ccc1NC(=O)c1cc2ccccc2o1`, the GFP response vs DMSO was 97% (inactive).
With `Cc1cc(NCCN2CCOCC2)n2ncc(-c3ccccc3)c2n1`, the GFP response vs DMSO was 99.6% (inactive).

Staying with this assay, now noted: 3 h, measured here: daughter cell gate, at 10 µM, stronger effect = lower value, 100 = same GFP as DMSO wells.
`COC(=O)Cn1cc(/C=C/c2cc[n+](C)cc2)c2ccccc21` gave a GFP response vs DMSO of 99.3%.
`C=CCNC(=S)N/N=C(\C)c1cccc(OC)c1` returned a GFP response vs DMSO of 102%.
Still for that read-out and setting: the result for `COc1cccc(-c2nnc(NC(=O)c3ccc(S(=O)(=O)N4CCOCC4)cc3)o2)c1` reads 97.8%; that for `CCc1ccc(CNC(=O)CCC(=O)N2Cc3cccc(OC)c3Oc3ncccc32)cc1`, 98.8%.
The same measure, in the same setting: next, `N#C/C(=C\c1c(N2CCCCCC2)nc2ccccn2c1=O)C(=O)NCc1ccco1`: 97.9%; `C=CCn1c(=O)c(C(=O)NCCc2ccccc2)c(O)c2ccccc21`: 98.9%.
The same measure, in the same setting: next, `CCOC(=O)COc1c(Cl)cc(/C=C2\N=C(C)OC2=O)cc1OC`: 105%.
Compound `CCOc1ccccc1/C=C/C(=O)c1ccc(Cl)cc1` returned a GFP response vs DMSO of 97.1%.
As for `Cc1c([N+](=O)[O-])cnc(Sc2ccccc2)c1[N+](=O)[O-]`, the GFP response vs DMSO stood at 96.9%.
On the same count and under the same terms, next, `O=C(COC(=O)c1ccc(NS(=O)(=O)c2cccs2)cc1O)Nc1nc2ccccc2s1`: 100%; `COc1ccc(Sc2ncnc3onc(C)c23)cc1`: 96.1%.
For the compound `Cc1ccc(S(=O)(=O)N2C3C=CC(C3)C2C(=O)O)cc1` (stereo not given), the GFP response vs DMSO was found to be 97.6%.
`Cc1ccc(C(C[N+](=O)[O-])Sc2ccc(N)cc2)cc1` (stereo not given) showed a GFP response vs DMSO of 98.4%.
Still for that read-out and setting: the result for `CCOc1ccc(N2C(=O)CC(SCCN)C2=O)cc1` (stereo not given) reads 98.9%.
Still for that read-out and setting: next, `O=C(O)Cc1sc(Nc2ccccc2)nc1-c1cccs1`: 98%; `COc1ccccc1-c1noc(CCC(=O)Nc2cccc(C(F)(F)F)c2)n1`: 97.9%.
The compound `Cn1cc(/C=C/c2cc[n+](C)cc2)c2cc(Cl)ccc21` came in with a GFP response vs DMSO of 97.9%.
On the same count and under the same terms, next, `COc1cccc(-c2noc(-c3cccnc3)n2)c1`: 97.1%; `COc1ccc(-c2ccc(SCC(=O)N3c4ccccc4CC3C)nn2)cc1OC` (stereo not given): 98%.
Compound `Cc1ccc2c(nc3s/c(=C\c4ccc(-c5ccccc5C(=O)O)o4)c(=O)n32)c1C` displayed a GFP response vs DMSO of 117%.
`COC(=O)C1=C(C)NC(C)=C(C(=O)OC)C1c1ccc(OC(=O)c2oc3ccccc3c2C)c(OC)c1` registered a GFP response vs DMSO of 98.1%.
The same measure, in the same setting: the result for `COc1ccc(N2CCN(C(=O)C3CCCN(S(=O)(=O)c4ccc(C)cc4)C3)CC2)cc1` (stereo not given) reads 97.4%; that for `O=C(Nc1nccs1)C(c1ccccc1)N1CCCCC1` (stereo not given), 100%.
Consider `C/C(=N\NC(=O)c1cccc(Br)c1)c1ccc(Br)cc1`, for which the GFP response vs DMSO was found to be 98.7%.
The same measure, in the same setting: next, `O=C(OCCCOC(=O)c1ccc(Br)o1)c1ccc(Br)o1`: 95.3%; `CCOC(=O)Cc1csc(NC(=O)c2sc3nc4c(C)cc(C)cc4cc3c2N)n1`: 96.7%.
Same read-out and setting: next, `Cc1nn2c(N3CCOCC3)c3c(nc2c1-c1ccccc1)CCCC3`: 102%; `O=C(Nc1cc(Sc2ccccn2)cc([N+](=O)[O-])c1)c1ccc(Cl)cc1`: 99.6%; `O=S(=O)(c1cccc(C(F)(F)F)c1)c1ccc(O)cn1`: 99.4%.
The compound `COc1cc(/C=N/Nc2nc(C)cc(=O)[nH]2)ccc1O` displayed a GFP response vs DMSO of 104%.
On the same count and under the same terms, next, `O=C(N/N=C/c1ccccc1Cl)c1ccc(F)cc1`: 98.1%; `Cc1cccc(C(=O)Nc2ccc(O)cc2)c1`: 97%.
In the case of `COc1ccc(NC2=C(Cl)C(=O)N(CCc3ccccc3)C2=O)cc1`, the GFP response vs DMSO was determined as 99.3%.
Still for that read-out and setting: next, `CN(C(=O)c1cccnc1)c1nc(-c2ccccc2)cs1`: 97.3%; `Cc1ccc(NC(=O)c2nc(S(=O)(=O)Cc3ccccc3C)ncc2Cl)cc1C`: 89.6%; `Cc1cccn2c(=O)c(/C=C(\C#N)C(=O)NCc3ccco3)c(N3CCC(C(N)=O)CC3)nc12`: 90.9%.
On to `Cc1cc(C)c(C)c(S(=O)(=O)ON2C(=O)c3ccccc3C2=O)c1C`, for which the GFP response vs DMSO came to 97.5%.
Compound `CS(=O)(=O)c1nc(-c2cccs2)cc(C(F)(F)F)n1` displayed a GFP response vs DMSO of 95.2%.
Turning to `COc1cc(NC(=O)c2cccs2)ccc1NC(=O)c1cc2ccccc2o1`, the GFP response vs DMSO was determined as 96.9%.
The same measure, in the same setting: next, `Cc1cc(NCCN2CCOCC2)n2ncc(-c3ccccc3)c2n1`: 99.8%.
